Screening results from PubChem.
Compounds with a hit are over-represented: about 1.7% of the library has one in this group of screens.
GLP-1R inv ag – qHTS of GLP-1 Receptor Inverse Agonists (Inhibition Mode) | Glucagon-like peptide 1 receptor (Homo sapiens), P43220 | HEK293 GLP-1R CRE-luciferase, luminescence, 24 h; GLP-1R form is constitutively active | Potency, µM (titrated, usually from 38.3 µM), most hits filed as inhibitors | 1.6% of 410,000 active | AID 624417, 2012; further: nearly all actives have a fitted effect of over 55% in size
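qHTS in 1536-well format: reporter HEK293 cells expressing constitutive GLP-1R activity in DMEM + 10% Nu serum, 24 hr with compounds at 37 deg C, luminescence read after 12 min with detection reagent.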
PTHR1 ag – qHTS for PTHR1 Agonists: Primary Screen; 0.075% of 410,000 active; HEK293 GP2 PTHR1 cells, GloSensor cAMP luminescence, 1 h; Parathyroid hormone/parathyroid hormone-related peptide receptor (Homo sapiens), Q03431; AID 743266, 2014; Potency, µM (top dose mostly 115 µM), usual class: activators; further: nearly all actives have a fitted effect of over 55% in size
Target sequence (Q03431 whole entry, looked up): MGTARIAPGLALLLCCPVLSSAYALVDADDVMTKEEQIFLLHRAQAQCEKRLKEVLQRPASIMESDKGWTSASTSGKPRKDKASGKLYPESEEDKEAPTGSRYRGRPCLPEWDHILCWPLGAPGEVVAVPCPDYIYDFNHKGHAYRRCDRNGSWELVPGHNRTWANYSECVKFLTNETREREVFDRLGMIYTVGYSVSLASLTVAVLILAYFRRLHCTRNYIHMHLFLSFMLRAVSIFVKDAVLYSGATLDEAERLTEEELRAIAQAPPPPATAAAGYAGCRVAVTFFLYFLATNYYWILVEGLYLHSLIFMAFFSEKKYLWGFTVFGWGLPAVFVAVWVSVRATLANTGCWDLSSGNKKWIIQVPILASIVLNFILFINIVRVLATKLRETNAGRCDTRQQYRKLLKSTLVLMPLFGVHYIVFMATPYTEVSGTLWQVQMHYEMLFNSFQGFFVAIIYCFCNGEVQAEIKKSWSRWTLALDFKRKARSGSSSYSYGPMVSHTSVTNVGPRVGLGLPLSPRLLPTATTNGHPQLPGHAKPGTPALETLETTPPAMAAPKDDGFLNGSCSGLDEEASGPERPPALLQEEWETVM
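HEK-293-derived GP2 cells expressing PTHR1 and a GloSensor cAMP reporter, 3,000/well, plated overnight, given luciferin plus IBMX (each 0.5 mM as added) for 1 h at 37 °C, then compound for 1 h at 37 °C. Luminescence was read after 15 min at room temperature.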
HEK293 tox – qHTS of GLP-1 Receptor Inverse Agonists: Cytotox Screen; AID 624418, 2012; 0.13% of 410,000 active; HEK293 cAMP-luciferase reporter cells, luminescence, 24 h; Potency, µM (titrated, usually from 38.3 µM), actives largely listed as inhibitors;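 further: loss of luciferase light is scored as toxicity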
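MLSMR compounds, 24 hr on cells at 37 deg C/5% CO2; luminescence after luciferase reagent (12 min RT). Inhibition counted as the undesired cytotoxic outcome.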
GLP1R ag – qHTS of GLP-1 Receptor Agonists; Glucagon-like peptide 1 receptor (Homo sapiens), P43220; HEK293 GLP-1R CRE-luciferase, luminescence, 4-6 h; cells express a hypersensitive GLP-1R form; Potency, µM (doses to about 45.6 µM), actives largely listed as activators; 0.007% of 380,000 active; AID 624172, 2012
Numbers stand for hits. The call rests on the fitted dose curve; in most records, active means well fitted curve in the direction sought with a large enough effect; inconclusive means small, poorly fitted or top-dose-only effect, or another doubt; inactive means no such curve, though single readings can be large; an effect the other way counts as inactive or inconclusive.

What do the screens show for `O=C(Nc1ccccc1N1CCCCC1)c1ccco1`?
GLP-1R inv ag: 11.2µM; PTHR1 ag: inactive; HEK293 tox: inactive; GLP1R ag: inactive

Results for Cc1cc(Br)ccc1SCC(=O)OCC(=O)Nc1ccc2[nH]c(=O)[nH]c2c1 ?
GLP-1R inv ag: inactive; PTHR1 ag: inactive; HEK293 tox: inactive; GLP1R ag: inactive

Results for Cc1cc(C(=O)OC(C)C(=O)Nc2nc(-c3ccccc3)cs2)c(C)o1 (configuration not stated) ?
GLP-1R inv ag: 10µM; PTHR1 ag: inactive; HEK293 tox: inactive; GLP1R ag: inactive

What do the screens show for `COc1ccc(NC(=O)Cn2c(-c3ccccc3)cn(-c3ccc(C)cc3)c2=O)cc1`?
GLP-1R inv ag: 10µM; PTHR1 ag: inactive; HEK293 tox: inactive; GLP1R ag: inactive

What do the screens show for `Cc1ccccc1CNCCSc1nnnn1-c1ccccc1`?
GLP-1R inv ag: inactive; PTHR1 ag: inactive; HEK293 tox: inactive

Results for COc1cc(OC)cc(C(=O)Nc2nc(CC(=O)NCc3ccc(F)cc3)cs2)c1 ?
GLP-1R inv ag: 7.1µM; PTHR1 ag: inactive; HEK293 tox: inconclusive; GLP1R ag: inactive

How did CCC(C(=O)NCCC(C)C)n1ccc2cc(S(=O)(=O)N3CCCCC3)ccc21 (configuration not stated) do in these assays?
GLP-1R inv ag: 7.94µM; PTHR1 ag: inactive; HEK293 tox: inactive; GLP1R ag: inactive

How did O=C1CC(N(CCc2ccccc2)C(=S)Nc2ccccc2)C(=O)N1c1ccc(F)cc1 (configuration not stated) do in these assays?
GLP-1R inv ag: 4.5µM; PTHR1 ag: inactive; HEK293 tox: inconclusive; GLP1R ag: inactive

Results for CCOc1ccc(N(C)S(=O)(=O)c2c[nH]c(C(=O)OC)c2)cc1 ?
GLP-1R inv ag: inconclusive; PTHR1 ag: inactive; HEK293 tox: inactive; GLP1R ag: inactive

What do the screens show for `Cc1ccccc1C(=O)N(Cc1nc2ccccc2c(=O)[nH]1)C1CCCC1`?
GLP-1R inv ag: 12.6µM; PTHR1 ag: inactive; HEK293 tox: inactive; GLP1R ag: inactive

How did O=C(Cc1cccs1)Nc1cccc(-c2nc3cc4ccccc4cc3[nH]2)c1 do in these assays?
GLP-1R inv ag: 11µM; PTHR1 ag: inactive; HEK293 tox: inactive; GLP1R ag: inactive

What do the screens show for `CC(C)c1ccc(C(=O)CN2C(=O)NC3(CCc4ccccc43)C2=O)cc1` (configuration not stated)?
GLP-1R inv ag: 2.51µM; PTHR1 ag: inactive; HEK293 tox: inactive; GLP1R ag: inactive

What do the screens show for `COc1ccccc1Nc1cc(C(=O)NCCCN(C)c2ccccc2)c2ccccc2n1`?
GLP-1R inv ag: 5.6µM; PTHR1 ag: inactive; HEK293 tox: inactive

How did CCOC(=O)c1c(CSc2ccccc2)n(C)c2cc(Br)c(OCC(O)CNC(CO)(CO)CO)cc12 (configuration not stated) do in these assays?
GLP-1R inv ag: 8.9µM; PTHR1 ag: inactive; HEK293 tox: inconclusive; GLP1R ag: inactive

Results for O=C(NCCCc1nc2ccccc2n1Cc1ccc(Cl)cc1Cl)c1ccco1 ?
GLP-1R inv ag: inconclusive; PTHR1 ag: inactive; HEK293 tox: inactive

How did CN(c1ccc(OCC(=O)N2CCN(c3ccc(F)cc3)CC2)cc1)S(=O)(=O)c1cccs1 do in these assays?
GLP-1R inv ag: 11.2µM; PTHR1 ag: inactive; HEK293 tox: inactive; GLP1R ag: inactive

What do the screens show for `Cc1cc(C)cc(NC(=O)NCC(O)COc2ccc([N+](=O)[O-])cc2)c1` (configuration not stated)?
GLP-1R inv ag: 8.91µM; PTHR1 ag: inactive; HEK293 tox: inactive; GLP1R ag: inactive

What do the screens show for `O=C(NNC(=O)c1ccccc1O)c1ccc(Cl)c(S(=O)(=O)N2CCCCC2)c1`?
GLP-1R inv ag: inconclusive; PTHR1 ag: inactive; HEK293 tox: inactive; GLP1R ag: inactive

Results for CCc1ccc(Nc2cc(C(=O)NCCCN(C)c3ccccc3)c3ccccc3n2)cc1 ?
GLP-1R inv ag: inactive; PTHR1 ag: inactive; HEK293 tox: inactive

How did COc1cc2c(cc1OC)-c1cc(Nc3ccccc3Br)nc(=O)n1CC2 do in these assays?
GLP-1R inv ag: inactive; PTHR1 ag: inactive; HEK293 tox: inactive; GLP1R ag: 8.9µM

What do the screens show for `FC(F)c1nc2nc(Cl)c(Cl)nc2[nH]1`?
GLP-1R inv ag: 14µM; PTHR1 ag: inactive; HEK293 tox: inactive; GLP1R ag: inactive

Results for Cc1ccccc1NC(=O)c1c([N+](=O)[O-])c(C(C)(C)C)nn1C ?
GLP-1R inv ag: inconclusive; PTHR1 ag: inactive; HEK293 tox: inactive; GLP1R ag: inactive

Results for CCOc1ccc(-c2cn3c(n2)sc2cc(C(=O)NCCCN4CCCCC4)ccc23)cc1 ?
GLP-1R inv ag: inactive; PTHR1 ag: inactive; HEK293 tox: inactive

How did C#CCN(C(=O)c1cc(COc2cccc(C(F)(F)F)c2)on1)C1CCCCC1 do in these assays?
GLP-1R inv ag: inconclusive; PTHR1 ag: inactive; HEK293 tox: inactive; GLP1R ag: inactive

What do the screens show for `CCOC(=O)CSC1=C(C#N)C(c2ccc(C)o2)CC(=O)N1` (configuration not stated)?
GLP-1R inv ag: 0.56µM; PTHR1 ag: inactive; HEK293 tox: inactive; GLP1R ag: inactive

How did O=C(NC(=S)N1CCN(c2ccc(Cl)cc2[N+](=O)[O-])CC1)c1cccs1 do in these assays?
GLP-1R inv ag: 10µM; PTHR1 ag: inactive; HEK293 tox: 5.6µM; GLP1R ag: inactive

What do the screens show for `COC(=O)c1cc(NC(=O)c2cc(-c3ccccc3Cl)oc2C(F)(F)F)ccc1N1CCOCC1`?
GLP-1R inv ag: 3.98µM; PTHR1 ag: inactive; HEK293 tox: inactive; GLP1R ag: inactive

Results for Cc1ccc(NC(=O)/C=C/c2ccccc2)c(Br)c1 ?
GLP-1R inv ag: inactive; PTHR1 ag: inactive; HEK293 tox: inactive

How did CC(C)=CCc1c(O)cc(O)c2c(=O)c3c(CC=C(C)C)c(O)ccc3oc12 do in these assays?
GLP-1R inv ag: 10µM; PTHR1 ag: inactive; HEK293 tox: inconclusive; GLP1R ag: inactive

How did O=C(Nc1ccn(CCCN2CCN(Cc3cccc4ccccc34)CC2)c(=O)n1)OCc1ccccc1 do in these assays?
GLP-1R inv ag: 7.9µM; PTHR1 ag: inactive; HEK293 tox: inactive; GLP1R ag: inactive

What do the screens show for `CCOC(=O)c1c(N)sc(C(=O)Nc2ccc3c(c2)OCO3)c1C`?
GLP-1R inv ag: 5.62µM; PTHR1 ag: inactive; HEK293 tox: inconclusive; GLP1R ag: inactive

How did CN1C/C(=C/c2ccncc2)C(=O)/C(=C/c2ccncc2)C1 do in these assays?
GLP-1R inv ag: inactive; PTHR1 ag: inactive; HEK293 tox: inactive; GLP1R ag: inactive

Results for Cc1nc(Nc2nc3ccccc3o2)nc(C)c1C ?
GLP-1R inv ag: inconclusive; PTHR1 ag: inactive; HEK293 tox: inactive; GLP1R ag: inactive
